Screens deposited in PubChem by National Center for Advancing Translational Sciences (NCATS).
This is one part of a sample in which hits are shown more often than they occur.
VDR inh: inhibitors of human vitamin D receptor; P11473; VDR-SRC2-3 peptide fluorescence polarization, 2 h; Potency, µM, actives largely listed as inhibitors; actives 0.93% (n = 400,000)
Target sequence (P11473 whole entry, looked up): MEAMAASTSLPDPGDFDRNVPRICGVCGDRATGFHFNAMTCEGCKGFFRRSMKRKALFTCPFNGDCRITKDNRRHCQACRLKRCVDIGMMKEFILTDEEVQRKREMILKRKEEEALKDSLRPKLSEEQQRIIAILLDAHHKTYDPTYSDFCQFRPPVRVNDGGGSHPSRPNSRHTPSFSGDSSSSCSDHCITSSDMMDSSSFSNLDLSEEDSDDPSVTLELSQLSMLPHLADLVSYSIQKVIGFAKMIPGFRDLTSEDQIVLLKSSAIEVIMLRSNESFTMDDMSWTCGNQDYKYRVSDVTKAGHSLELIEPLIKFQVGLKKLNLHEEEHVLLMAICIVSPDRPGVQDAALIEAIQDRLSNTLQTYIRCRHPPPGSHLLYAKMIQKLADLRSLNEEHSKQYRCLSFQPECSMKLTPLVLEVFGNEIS
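The screen uses fluorescence polarization to detect compounds that interfere with recruitment of the SRC2-3 coactivator peptide to VDR; plates are read after 2 h at room temperature.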
G9a inh: blocks human histone lysine methyltransferase G9a | actives 8.8% (n = 350,000) | Q96KQ7 | G9a H3K9 monomethylation, AlphaScreen, 2 h | Potency, µM (series often up to 102 µM), most hits filed as inhibitors; also: nearly all actives have a fitted effect of over 75% in size
Target sequence (Q96KQ7 913-1193 limits assumed): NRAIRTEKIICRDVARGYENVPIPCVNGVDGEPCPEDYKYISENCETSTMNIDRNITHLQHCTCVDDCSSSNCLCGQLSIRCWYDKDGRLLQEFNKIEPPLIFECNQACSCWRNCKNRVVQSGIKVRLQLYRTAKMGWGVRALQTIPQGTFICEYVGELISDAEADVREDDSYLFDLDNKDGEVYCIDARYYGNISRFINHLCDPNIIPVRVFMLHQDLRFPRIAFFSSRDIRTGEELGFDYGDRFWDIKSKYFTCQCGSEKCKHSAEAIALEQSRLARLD
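AlphaScreen detection with an anti-monomethyl H3K9 antibody quantified product after a 2 h room-temperature reaction containing 500 nM biotinylated H3K9 peptide, 20 µM SAM and 20 nM enzyme, which had been preincubated 15 min with compound.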
12-LOX inh: inhibitors of human 12S-lipoxygenase ALOX12. purified 12hLO, xylenol orange hydroperoxide absorbance. actives 1.1% (n = 580,000). AID 1671190. Potency, µM (highest dose often 108 µM), most hits filed as inhibitors. P18054
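Purified human 12hLO at 150 nM in 25 mM Hepes, 0.01% Triton X-100, pH 7.0, preincubated 15 min at room temperature with compound. Reaction started with 40 uM arachidonic acid, 30 min at room temperature. Hydroperoxide measured by Fe-xylenol orange, 573/405 nm absorbance ratio.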
Sfp PPTase inh: Sfp phosphopantetheinyl transferase inhibition. Biochemical Sfp PPTase activity, qHTS. Potency, µM, most hits filed as inhibitors. actives 3.5% (n = 310,000). AID 1490;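 also: the enzyme is Sfp with the accession as filed and its product quenches rhodamine fluorescence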
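Fluorescence-quenching assay with 15 nM Sfp, 5 uM rhodamine-CoA and 12.5 uM BHQ-2-labelled ybbR peptide in pH 7.6 Hepes/MgCl2 buffer. Enzyme was pre-incubated with compound for 15 min at room temperature. Rate was taken from the 30-min fluorescence change (525/598 nm).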
Glioma ERSR ind: ER stress response induction in glioma; U87-MG GRP78 promoter luciferase reporter, 16 h; Potency, µM, hits mostly activators; actives 0.02% (n = 420,000); also: series mostly up to about 76 µM; nearly all actives have a fitted effect of over 35% in size
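Stably transfected U87-MG glioma cells carrying a GRP78-based luciferase sensor; 16 h compound incubation. Luminescence end-point read 10 min after Bright-Glo addition at room temperature.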
Numbers stand for hits; i = inactive; ? = inconclusive; nt = no result shown; ! = repeats disagree; [ ] = remark or other dose. Calls follow the shape of the dose curve; as a rule, active = well fitted curve in the direction sought with a large enough effect; inconclusive = small, poorly fitted or top-dose-only effect, or another doubt; inactive = no such curve, though single readings can be large; an effect the other way counts as inactive or inconclusive.

SMILES	VDR inh	G9a inh	12-LOX inh	Sfp PPTase inh	Glioma ERSR ind
CNCC/C=C\c1cccnc1	i	nt	25.1µM	i	i
CCOc1cccc(N2C(=O)/C(=C/c3ccco3)C(=O)NC2=S)c1	?	14.1µM	11.2µM	35.5µM	i
C[C@H]1OC[C@@H](C[N+](C)(C)C)O1	i	1.6µM	?	i	i
C=CCN(C)C(=O)[C@H]1CN2CCC1C[C@@H]2Cn1cc(CSc2ccccc2)nn1 (stereo partly drawn)	nt	nt	i	nt	nt
COc1ccc(C2N(c3cc(C)on3)C(=O)C3CCCN32)cc1 (stereo not drawn)	i	35µM	i	i	i
COc1ccc(CCNCc2ccc(SC)cc2)cc1	i	nt	?	i	i
Cc1ccccc1-c1nc(CS(=O)CC(=O)N2CCN(c3cc(Cl)ccc3C)CC2)c(C)o1 (stereo not drawn)	i	14µM	?	nt	i
CN1CCN(C(=O)Cc2c[nH]c3ncc(-c4ccccc4F)cc23)CC1	nt	nt	i	nt	nt
CN1C(=O)C(=Cc2ccc(N3CCOCC3)c([N+](=O)[O-])c2)C(=O)N(C)C1=O	nt	35µM	nt	22µM	nt
CCC(C)N1CCN(C(=O)Cc2ccccc2)CC1 (stereo not drawn)	i	8.9µM	i	i	i
CC1CCCN(CC(=O)c2ccc(Cl)c(Cl)c2)C1 (stereo not drawn)	?	25µM	i	i	i
CCN(CC)C(=O)N[C@@H]1C[C@H]2c3cccc4[nH]cc(c34)C[C@@H]2N(C)C1	i	i[21.5 µM]	nt	i	i
COc1ccc(N2C(=O)CC(N3CCC(n4c(=O)[nH]c5ccccc54)CC3)C2=O)cc1 (stereo not drawn)	i	40µM	i	i	i
COc1ccccc1-n1c(-c2ccco2)n[nH]c1=S	i	22µM	i	i	i
CC(Cc1ccccn1)N(C)Cc1ccc(S(C)(=O)=O)cc1 (stereo not drawn)	nt	nt	i	nt	nt
O=C1NC(=O)C(=Cc2ccc(N3CCN(C(=O)c4ccccc4)CC3)c([N+](=O)[O-])c2)C(=O)N1	50µM	11µM	?	28µM	i
CCOc1ccccc1N=Cc1c(O)n(C)c(=O)n(C)c1=O	i	50µM	i	i	i
COc1ccc(CCNCc2ccccc2C)cc1	nt	nt	i	nt	nt
CCCCn1c(O)c(C=NCc2ccc3c(c2)OCO3)c(=O)[nH]c1=O	i	i	i	50.1µM	i
Fc1ccc(NC(=S)NCCc2cnc[nH]2)cc1	nt	nt	i	nt	nt
CCCNC1CCCC1	nt	nt	i	nt	nt
COc1ccc(C(=O)N2[C@H]3CC[C@@H]2c2cnc(C)nc2C3)cc1OC	nt	nt	i	nt	nt
COc1cc2c(cc1OCc1ccccc1)NC(=O)C21CCN(C(=O)c2cccnc2)CC1	nt	nt	i	nt	nt
CN(N=O)c1ccc(O)c(O)c1	35.5µM	0.501µM	nt	nt	i
C=CCN1C(=O)NC(=O)/C(=C/c2cnc(SC)nc2)C1=O	28.2µM	?	?	31.6µM	i
SMILES	VDR inh	G9a inh	12-LOX inh	Sfp PPTase inh	Glioma ERSR ind
C(#CCN1CCCCC1)COCc1ccccc1	i	nt	i	i	i
COc1cc(CN2CCN(C(=O)Cc3ccccc3)CC2)cc(OC)c1OC	i	25µM	?	i	i
Cc1cccc(NC(=O)CSc2ccc(-c3ccco3)nn2)c1	i	28.2µM	i	?	i
O=c1[nH]c(=S)[nH]c(O)c1/C=N/N1CCOCC1	i	50.1µM	?	?	i
NC1C=CC=C(C(=O)O)C1 (stereo not drawn)	i	3.16µM	i	i	i
O=C(Cc1ccc(Br)cc1)N1CCN(Cc2ccccc2)CC1	?	i[12.7 µM]	i	i	i
O=C(c1ccc2c(c1)OCO2)N1[C@H]2CC[C@@H]1c1cnc(-c3ccc(F)cc3)nc1C2	nt	nt	i	nt	nt
CNCCc1ccc(O)c(O)c1	?	31.6µM	?	56.2µM	i
COc1ccc2[nH]c(C)c(CCNCc3ccc(F)cc3F)c2c1	nt	nt	1µM	nt	nt
CCc1ccc(CNCCc2ccc(OC)cc2)cc1	nt	nt	2.5µM	nt	nt
Cc1ccc(-n2c(O)c(/C=N/c3ncc(Br)cc3Br)c(=O)[nH]c2=O)cc1	i	i	i	i	i
COc1ccc(OC)c(N2C(=O)NC(=O)C3(Cc4cc(C)ccc4N(C)C3)C2=O)c1 (stereo not drawn)	i	8.9µM	?	i	i
O=[S+]1([O-])NC2(CCN(Cc3ccncc3)C2)COc2ccncc21 (stereo not drawn)	nt	nt	i[6.33 µM]	nt	nt
O=C(Cc1ccc(F)cc1)N1CCN(C2CCN(CCc3ccccc3)C2=O)CC1 (stereo not drawn)	nt	nt	i	nt	nt
CCCCn1c(O)c(C(C)=NCCc2ccccc2)c(=O)[nH]c1=O	i	i[12.7 µM]	i	i	i
COc1ccccc1CN1CCN(C(=O)COc2ccccc2)CC1	i	?	?	i	i
CC1=C(O)C(=O)C=C2C1=CC=C1[C@]2(C)CC[C@@]2(C)C3C[C@](C)(C(=O)O)CC[C@@]3(C)CC[C@@]12C (stereo partly drawn)	3.55µM	?	nt	i	i
CN(C)C(Cc1ccc(Cl)cc1)C(=O)c1ccccc1 (stereo not drawn)	i	45µM	?	i	i
CN1C2CCC1CC(OC(=O)c1cccc(O)c1)C2 (stereo not drawn)	i	nt	i	nt	i
O=C1NC(=O)N(Cc2ccccc2)C(=O)/C1=C/C=C/c1ccco1	?	nt	?	?	i
O=C(Cc1ccccc1)N1CCN(CCCc2ccccc2)CC1	i	?	0.89µM	i	i
COc1cc2c(cc1OCC1CC1)NC(=O)C21CCN(c2nccc(C(F)(F)F)n2)CC1	nt	nt	i	nt	nt
C[C@H]1O[C@H]1P(=O)(O)O	i	i	i	i	i
Cc1cc(C)cc(N2C(=O)NC(=O)/C(=C\c3cccn3-c3ccc(Cl)cc3)C2=O)c1	i	i	i	i	?
Nc1cc(Cl)c2nonc2c1[N+](=O)[O-]	?	32µM	?	i	i
SMILES	VDR inh	G9a inh	12-LOX inh	Sfp PPTase inh	Glioma ERSR ind
O=C1N(Cc2cccnc2)C[C@H]2CN(C3CCOCC3)CCN12	nt	nt	i	nt	nt
O=c1[nH]c(=O)n(Cc2ccco2)c(O)c1/C=N/N1CCCCC1	i	20µM	?	i	i
CCN(CC)c1ccc(/C=C2/C(=O)NC(=O)N(Cc3ccco3)C2=O)cc1	?	?	?	50.1µM	i
COc1ccc(C(=O)C2CCCN(Cc3ccccn3)C2)c(OC)c1 (stereo not drawn)	i	i[12.7 µM]	i	i	i
O=[N+]([O-])c1c(Cl)c(Cl)c(Cl)c(Cl)c1Cl	i	nt	i	nt	i
CCOc1cc2c(cc1OCC)-n1cccc1C(c1cccc(OCC)c1O)NC2 (stereo not drawn)	i	44.7µM	?	i	i
O=C(O)C1=NOC2CN(CC3CCCC3)CC12 (stereo not drawn)	nt	nt	i[12.5 µM]	nt	nt
Cc1ccc(Cn2nc(C)c(C(=O)NCc3cc(Cl)c4c(c3)OCCCO4)c2C)cc1	nt	nt	i	nt	nt
COc1cc(CC2(CCc3ccncc3)C(=O)N(C)C(=O)N(C)C2=O)cc(OC)c1OC	i	22µM	i	i	i
CCOc1cccc(CNCCc2c(C)[nH]c3ccc(OC(F)(F)F)cc23)c1O	i	10µM	40µM	?	i
